Assay outcomes as filed in PubChem BioAssay.
D2 PAM-1 = Beta-Arrestin HTS for Positive Allosteric Modulators of the Human D2 Dopamine Receptor: Potentiators; D(2) dopamine receptor (Homo sapiens), P14416; DiscoveRx D2 beta-arrestin cells, luminescence, 90 min; 100% = 57 uM dopamine signal; 360,000 compounds, 0.23% hits; potentiation, % (test concentration not listed); in the data active = potentiation above about 50%; inconclusive = mostly about 30% to 49%
Target sequence (P14416 whole entry, looked up): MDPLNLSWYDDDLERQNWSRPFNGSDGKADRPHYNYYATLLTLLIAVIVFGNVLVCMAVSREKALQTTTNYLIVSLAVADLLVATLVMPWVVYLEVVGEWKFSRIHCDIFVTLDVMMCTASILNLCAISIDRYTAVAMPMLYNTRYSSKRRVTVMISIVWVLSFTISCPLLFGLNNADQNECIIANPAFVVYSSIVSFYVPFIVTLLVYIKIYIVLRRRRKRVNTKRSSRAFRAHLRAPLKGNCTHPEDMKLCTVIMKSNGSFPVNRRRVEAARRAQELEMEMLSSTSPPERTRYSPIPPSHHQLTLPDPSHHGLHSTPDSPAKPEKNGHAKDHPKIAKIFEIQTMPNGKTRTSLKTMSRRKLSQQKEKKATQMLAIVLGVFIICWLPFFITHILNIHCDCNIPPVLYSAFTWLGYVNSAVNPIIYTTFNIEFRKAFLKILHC
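PathHunter beta-arrestin assay in DiscoveRx D2 cells. Compounds were added with an EC20 of dopamine (50 nM final) for 90 min at 37 deg C. Luminescence was read 1 h after detection reagent, with 57 uM dopamine as the EC100 control.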
D2 PAM-2 = HTS Assay for Positive Allosteric Modulators of the Human D2 Dopamine Receptor: Primary Screen for Potentiators; D(2) dopamine receptor (Homo sapiens), P14416; HEK293 T-REx D2, calcium flux, EC20 dopamine potentiation; potentiation, % at 10 µM; 340,000 compounds, 0.34% hits; AID 485347, 2010;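 active = potentiation over 3 SD above the plate norm, cut at about 30% in these data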
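Tetracycline-induced HEK293 T-REx cells force-coupled to calcium signalling expressed D2; compounds were pin-added after a 10 s baseline, read kinetically 180 s, then an EC20 dopamine challenge followed with a further 180 s calcium read.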
D2 antag = HTS Assay for Allosteric Antagonists of the Human D2 Dopamine Receptor: Primary Screen for Antagonists | HEK293 TREx D2 cells, calcium flux, dopamine EC80 | AID 485344, 2010 | 340,000 compounds, 2% hits | inhibition, % at 10 µM | D(2) dopamine receptor (Homo sapiens), P14416; in the data active = inhibition above about 30%; inactive = below that, where a call was filed
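Cells plated overnight at 30 C with tetracycline; no-wash calcium dye, 30–90 min RT; 10 s baseline; compound pinned; 180 s read; EC80 dopamine added; another 180 s read.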
D2 ag-1 = Beta-Arrestin HTS for Positive Allosteric Modulators of the Human D2 Dopamine Receptor: Agonists | 360,000 compounds, 0.084% hits | activation, % (no concentration beside the values) | DiscoveRx PathHunter D2 beta-arrestin, luminescence, 90 min; 100% = 57 uM dopamine signal | AID 624465, 2012; in the data active = activation above about 40%; inconclusive = between about 15% and that limit
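DiscoveRx PathHunter D2 beta-arrestin cells (2,100/well) attached overnight, then compound-stimulated 90 min at 37 C in HBSS/10 mM HEPES/0.1% Tween-20 buffer; beta-galactosidase complementation read by luminescence after 1 h at ambient temperature. Dopamine 57 uM final (EC100) as control.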
D2 ag-2 = HTS Assay for Allosteric Agonists of the Human D2 Dopamine Receptor: Primary Screen for Agonists. HEK293 T-REx D2 cells, calcium flux agonist mode. 340,000 compounds, 0.53% hits. activation, % at 2 µM. D(2) dopamine receptor (Homo sapiens), P14416. AID 485358, 2010;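 active = activation over 3 SD above normal in the single-dose calcium agonist read, cut at about 30% in these data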
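In this primary screen, compounds producing a positive calcium signal within 180 s of addition to tetracycline-induced, force-coupled HEK293 Trex D2 cells are flagged; cells are dye-loaded with a no-wash calcium kit beforehand.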
D3 ag = qHTS of D3 Dopamine Receptor Agonist: D3 Dopamine Receptor B-arrestin Agonist Confirmatory Assay; shares compounds with D2 ag-2; DiscoveRx D3 beta-arrestin cells, luminescence, 90 min; Potency, µM (series often up to 76.9 µM), hits mostly activators; 2,300 compounds, 4% hits; AID 720506, 2013; also: nearly all actives have a fitted effect of over 70% in size
D2 ag-3 = qHTS of D3 Dopamine Receptor Agonist: D2 Dopamine Receptor B-arrestin Agonist Counterscreen | shares compounds with D2 ag-2 | 2,300 compounds, 5.9% hits | DiscoveRx PathHunter D2 beta-arrestin, luminescence, 90 min; response scale: percent relative to full dopamine signal | Potency, µM (doses to about 76.9 µM), actives largely listed as activators; also: nearly all actives have a fitted effect of over 70% in size
A number is an active result; - = inactive; ? = inconclusive; . = no result shown. Hits are enriched below; roughly 2.4% of the tested compounds scored in any of these assays. Unless noted, calls follow the shape of the dose curve; as a rule, active = well fitted activation curve with a large enough effect; inconclusive = small, poorly fitted or top-dose-only effect; inactive = flat fitted curve, though single readings scatter.

SMILES | D2 PAM-1 | D2 PAM-2 | D2 antag | D2 ag-1 | D2 ag-2 | D3 ag | D2 ag-3
CCN1CCc2nc(N)sc2C1 | - | - | 35 | - | 68 | - | -
CCOC(=O)C1=CCN(Cc2ccccc2)CC1 | - | - | 101 | 77 | 83 | - | ?
CCN(CC)CCCNC(=O)CN1C(=O)CSc2ccc(S(=O)(=O)N3CCOCC3)cc21 | - | - | - | - | - | . | .
CCc1ccc(NC(=O)CC2C(=O)N(c3cccc(OC)c3)C(=O)N2C2CCCC2)cc1 (stereo unspecified) | . | - | . | . | - | . | .
Nc1cccc2c1C(=O)N(CCOc1ccc(F)cc1)C2=O | - | - | - | - | - | . | .
O=C(O)c1ccccc1-c1nc2ccccc2[nH]1 | - | - | - | - | - | . | .
O=C(c1ccc(Cl)cc1)N1CCN(c2cccc3[nH]ccc23)CC1 | - | - | - | - | - | . | .
O=C(NCCS(=O)(=O)N1CCN(c2ccccc2)CC1)c1ccccc1F | - | - | - | - | - | - | -
COc1ccc(NC(=O)CCN2CCN(c3ccc(F)cc3)CC2)cc1 | - | - | 77 | - | 65 | - | -
O=S(=O)(c1ccccc1)N1CC2CC(Br)C(Br)CC21 (stereo unspecified) | - | . | . | - | . | . | .
CC(C)[C@H](NC(=O)c1ccco1)C(=O)Nc1ccc(OC(F)F)cc1 | - | - | - | - | - | . | .
Cc1cc(C(C)(C)C)c(O)c(C)c1CC1=NCCN1 | - | - | 64 | - | 72 | - | -
CC1CN(CCCSc2ccc(Cl)cc2)CC(C)O1 (stereo unspecified) | - | - | - | - | - | . | .
CC(=C/c1ccccc1)/C=N/NC(=O)c1ccc2nc[nH]c2c1 | - | - | - | - | - | . | .
CN(CC(=O)Nc1ccccc1Br)C(=O)c1ccc2c(=O)n3c(nc2c1)CCC3 | - | - | - | - | - | - | -
C/C(CC(=O)Nc1ccc2c(c1)OCCO2)=N\NC(=O)COc1ccccc1C | - | - | - | - | - | . | .
COc1ccc(C(=O)NCCCN(C)CCCNC(=O)c2ccc(OC)cc2)cc1 | - | - | - | - | - | . | .
CCOc1ccc(-n2c(=S)sc3c(=O)[nH]c(SCC(=O)NCc4ccco4)nc32)cc1 | - | - | 45 | - | - | - | -
CCCN1CCN(CCNC(=O)Nc2ccccc2Cl)CC1 | - | - | - | - | - | . | .
S=c1[nH]nc(C2CCCCC2)n1/N=C/c1ccc(Cl)cc1 | - | - | - | - | - | . | .
COc1ccc(Nc2cc3n(c(=O)n2)CCc2cc(OC)c(OC)cc2-3)cc1 | - | - | - | - | - | . | .
O=C(Nc1ccn(CCCN2CCN(c3ncccn3)CC2)c(=O)n1)OCc1ccccc1 | . | . | . | - | . | . | .
CN1CCN(CC(=O)Nc2ccccc2[N+](=O)[O-])CC1 | - | - | - | - | - | . | .
CC(C(=O)Nc1ccc([N+](=O)[O-])cc1)N1CCN(C/C=C/c2ccccc2)CC1 (stereo unspecified) | - | - | 53 | - | 67 | ? | ?
Cc1c(-c2ccccc2)nc2ccccc2c1C(=O)OCC(=O)Nc1ncc(C(F)(F)F)cc1Cl | - | - | 30 | - | - | - | -
